Assay results from PubChem BioAssay (EPA / NIEHS).
Calls of active or inactive are those of the source. How the source made its calls: active means hit-call score of the fitted dose curve at least 0.9, where 1 is the maximum; inactive means score below 0.9.

Experiments:
[1] = ATG_GRE_CIS: Attagene CIS-FACTORIAL HepG2 Assay for human Glucocorticoid Response Elements (GRE) (AID 2282947); details: HepG2 GRE cis-reporter, Attagene multiplex mRNA; actives raise or lower the signal
How it was run: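 Endogenous transcription factor activity is read through cis-element reporter constructs transiently transfected into HepG2 cells. After 24 h treatment, labelled RT-PCR products are resolved by capillary electrophoresis; DMSO sets baseline for bidirectional curve fitting.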

[2] = ATG_ISRE_CIS: Attagene CIS-FACTORIAL HepG2 Assay for human Interferon Regulatory Factor 1 (IRF1) binding to an Interferon-Stimulated Response Element (ISRE) (AID 2282948); details: HepG2 ISRE cis-reporter (Attagene), mRNA transcription readout; actives raise or lower the signal
How it was run: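 Cell-based cis-reporter assay; HepG2; 24 h exposure; reporter mRNA by RT-PCR plus capillary electrophoresis fluorescence; activity in either direction scored relative to DMSO.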

[3] = ATG_M_32_CIS: Attagene CIS-FACTORIAL HepG2 Assay for M32 Transcription Factor (Internal Marker) (AID 2282949); details: HepG2 Attagene cis-factorial M32 reporter, mRNA; actives raise or lower the signal;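 further: background control marker of the multiplexed CIS panel rather than a real target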
How it was run: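 Following 24 h chemical exposure of HepG2 cells transiently expressing cis-promoter reporter constructs, reporter transcript levels were determined by RT-PCR with fluorescent labelling and capillary electrophoresis, then fitted bidirectionally against DMSO.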

[4] = target: Hypoxia-inducible factor 1-alpha (Homo sapiens) (UniProt Q16665); test: ATG_HIF1a_CIS: Attagene CIS-FACTORIAL HepG2 Assay for human Hypoxia Inducible Factor 1 (HIF1A) (AID 2282951); details: HepG2 Attagene cis-factorial HIF1a reporter transcription; actives raise or lower the signal
How it was run: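 Cis-element reporter constructs were transiently transfected into HepG2 cells, which were treated for 24 h; reporter RNA was reverse-transcribed, amplified, labelled and resolved by capillary electrophoresis.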

[5] = target: Hepatocyte nuclear factor 6 (Homo sapiens) (UniProt Q9UBC0); test: ATG_HNF6_CIS: Attagene CIS-FACTORIAL HepG2 Assay for human Hepatocyte Nuclear Factor 6 (HNF6) (AID 2282952); details: HepG2 Attagene cis-factorial HNF6 reporter transcription; actives raise or lower the signal
How it was run: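 HepG2 cells transiently transfected with cis-element-driven multiple reporter transcription units, dosed 24 h; reporter mRNA quantified by RT-PCR, FAM primer extension, HpaI digestion and capillary electrophoresis; bidirectional fit versus DMSO baseline.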

[6] = target: Heat shock factor protein 1 (Homo sapiens) (UniProt Q00613); test: ATG_HSE_CIS: Attagene CIS-FACTORIAL HepG2 Assay for human Heat Shock Transcription Factor 1 (HSE) (AID 2282953); details: HepG2 HSE cis-reporter, Attagene RNA transcription; actives raise or lower the signal
How it was run: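 HepG2 cells transfected with cis-promoter reporter units sensing endogenous transcription factor activity; reporter mRNA quantified 24 h post-dose by RT-PCR and capillary electrophoresis of 6-FAM-labelled products. Bidirectional fitting against DMSO.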

[7] = ATG_MRE_CIS: Attagene CIS-FACTORIAL HepG2 Assay for human Metal Responsive Element (MRE) (AID 2282954); details: HepG2 MRE cis-reporter transcription, Attagene multiplex; actives raise or lower the signal
How it was run: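 Fluorescent reporter fragments separated by capillary electrophoresis give mRNA induction for the MRE unit after 24 h treatment of transfected HepG2 cells. Endogenous transcription-factor activity is read; DMSO serves as negative control and baseline.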

[8] = ATG_PBREM_CIS: Attagene CIS-FACTORIAL HepG2 Assay for human Phenobarbital-responsive Enhancer Module (PBREM) (AID 2282955); details: HepG2 PBREM cis-reporter, Attagene multiplexed transcription; actives raise or lower the signal
How it was run: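 Multiplexed cis-reporter readout in human hepatoma HepG2 cells; PBREM-regulated transcript quantified after 24 h exposure by fluorescent RT-PCR fragment analysis. Signal changes up or down fitted relative to DMSO.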

[9] = target: Paired box protein Pax-6 (Homo sapiens) (UniProt P26367); test: ATG_Pax6_CIS: Attagene CIS-FACTORIAL HepG2 Assay for human Paired Box 6 (PAX6) (AID 2282956); details: HepG2 CIS-FACTORIAL PAX6 reporter transcription, RNA readout; actives raise or lower the signal
How it was run: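 Multiplexed cis-reporter HepG2 system; 24 h treatment; reporter mRNA read by RT-PCR/CE fluorescence; bidirectional fit vs DMSO.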

[10] = ATG_PXRE_CIS: Attagene CIS-FACTORIAL HepG2 Assay for human Pregnane X Receptor Element (PXRE) (AID 2282957); details: HepG2 Attagene CIS-FACTORIAL PXRE reporter, mRNA; actives raise or lower the signal
How it was run: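 HepG2 cells transiently transfected with cis-regulated multiple reporter transcription units; endogenous factor activity measured as reporter mRNA 24 h after dosing. RT-PCR, fluorescent primer extension, HpaI digestion, capillary electrophoresis; bidirectional fit versus DMSO baseline.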

[11] = ATG_RORE_CIS: Attagene CIS-FACTORIAL HepG2 Assay for human RAR-related Orphan Receptor Element (RORE) (AID 2282959); details: HepG2 Attagene cis-factorial RORE reporter, mRNA; actives raise or lower the signal
How it was run: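 Transfect HepG2 with MRTUs; treat 24 h; extract RNA; RT with oligo(dT); PCR with reporter-specific primers; 6-FAM primer extension; HpaI digest 2 h at 37 C; capillary electrophoresis. Fit vs DMSO, bidirectional.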

[12] = ATG_Sox_CIS: Attagene CIS-FACTORIAL HepG2 Assay for human SRY-box transcription factor (SOX) (AID 2282960); details: HepG2 Attagene cis-factorial SOX reporter, mRNA; actives raise or lower the signal
How it was run: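 Fluorescence-labelled cDNA fragments from reporter transcripts, sized by CE, give the signal. Cells: HepG2, transiently transfected with cis-regulated reporter units. Exposure 24 h; DMSO negative control; bidirectional curve fitting.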

[13] = target: Transcription factor Sp1 (Homo sapiens) (UniProt P08047); test: ATG_Sp1_CIS: Attagene CIS-FACTORIAL HepG2 Assay for human Specificity Protein 1 (Sp1) (AID 2282961); details: HepG2 Sp1 cis-reporter transcription, actives raise or lower the signal
How it was run: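 Chemicals are dosed onto HepG2 cells transfected with multiple cis-promoter reporter constructs, and after 24 h reporter RNA is reverse-transcribed, PCR-amplified and resolved by capillary electrophoresis for fluorescence quantitation; activity is scored up or down against DMSO.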

[14] = ATG_SREBP_CIS: Attagene CIS-FACTORIAL HepG2 Assay for human Sterol Regulatory Element Binding (SREBP) (AID 2282962); details: HepG2 Attagene cis-factorial SREBP reporter, mRNA; actives raise or lower the signal
How it was run: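 mRNA induction of transfected cis-promoter reporters in HepG2 cells, 24 h post-dose. Detection: RT-PCR with 6-FAM-labelled products, HpaI digest, capillary electrophoresis. DMSO served as negative control and baseline.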

[15] = target: Signal transducer and activator of transcription 3 (Homo sapiens) (UniProt P40763); test: ATG_STAT3_CIS: Attagene CIS-FACTORIAL HepG2 Assay for human Signal Transducer and Activator of Transcription 3 (STAT3) (AID 2282963); details: HepG2, Attagene cis-factorial STAT3 reporter transcription; actives raise or lower the signal
How it was run: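 Values derive from bidirectional fits relative to DMSO of reporter mRNA levels, measured by RT-PCR with capillary electrophoresis, in HepG2 cells carrying transiently transfected cis-regulated reporter units and exposed 24 h.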

[16] = ATG_TCF_b_cat_CIS: Attagene CIS-FACTORIAL HepG2 Assay for human T-Cell-Factor with beta-catenin (TCF/b-cat) (AID 2282965); details: HepG2 TCF/beta-catenin cis-reporter transcription, actives raise or lower the signal
How it was run: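 HepG2, transient MRTU transfection, cis-element-driven reporters (endogenous TFs). 24 h compound exposure. Readout: reporter mRNA by RT-PCR + 6-FAM primer extension, HpaI digest, capillary electrophoresis. Gain/loss fit vs DMSO baseline.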

[17] = ATG_TAL_CIS: Attagene CIS-FACTORIAL HepG2 Assay for human TAL Basal Promoter (AID 2282966); details: HepG2 Attagene cis-factorial TAL promoter reporter; actives raise or lower the signal;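 further: background control endpoint measuring basal TAL promoter reporter mRNA not a specific factor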
How it was run: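 HepG2 cells were transiently transfected with promoter-driven multiplexed reporter units and dosed for 24 h. Reporter mRNA was measured by RT-PCR with capillary electrophoresis fluorescence; bidirectional fits used DMSO as baseline, serving as a background control.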

[18] = ATG_M_06_CIS: Attagene CIS-FACTORIAL HepG2 Assay for M06 Transcription Factor (Internal Marker) (AID 2282950); details: HepG2 Attagene CIS-FACTORIAL M06 internal marker reporter; actives raise or lower the signal
How it was run: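 Internal background marker within multiplexed cis-reporter HepG2 system. Cells transiently transfected, dosed 24 h; reporter mRNA measured by RT-PCR, HpaI digestion and capillary electrophoresis. Bidirectional fit relative to DMSO.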

[19] = ATG_PPRE_CIS: Attagene CIS-FACTORIAL HepG2 Assay for human Peroxisome Proliferator-activated Response Element (PPRE) (AID 2282958); details: HepG2 PPRE cis-element reporter, Attagene transcription factor profiling; actives raise or lower the signal
How it was run: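 DMSO served as negative control and baseline for bidirectional curve fitting. Signal came from PPRE-regulated reporter mRNA in HepG2 cells, measured 24 h post-dosing by RT-PCR, 6-FAM primer extension and capillary electrophoresis.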

[20] = ATG_TA_CIS: Attagene CIS-FACTORIAL HepG2 Assay for human TA Basal Promoter (AID 2282964); details: HepG2 Attagene CIS-factorial TA basal promoter reporter; actives raise or lower the signal
How it was run: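 HepG2 cells transiently transfected with multiple reporter units under cis promoter elements, reporting endogenous transcription factor activity; this endpoint tracks the TA basal promoter as background control. Reporter mRNA after 24 h dosing measured by RT-PCR/capillary electrophoresis; bidirectional fits versus DMSO.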

Measured: AC50

Sequence of Hepatocyte nuclear factor 6 (Homo sapiens) (Q9UBC0 whole entry, looked up): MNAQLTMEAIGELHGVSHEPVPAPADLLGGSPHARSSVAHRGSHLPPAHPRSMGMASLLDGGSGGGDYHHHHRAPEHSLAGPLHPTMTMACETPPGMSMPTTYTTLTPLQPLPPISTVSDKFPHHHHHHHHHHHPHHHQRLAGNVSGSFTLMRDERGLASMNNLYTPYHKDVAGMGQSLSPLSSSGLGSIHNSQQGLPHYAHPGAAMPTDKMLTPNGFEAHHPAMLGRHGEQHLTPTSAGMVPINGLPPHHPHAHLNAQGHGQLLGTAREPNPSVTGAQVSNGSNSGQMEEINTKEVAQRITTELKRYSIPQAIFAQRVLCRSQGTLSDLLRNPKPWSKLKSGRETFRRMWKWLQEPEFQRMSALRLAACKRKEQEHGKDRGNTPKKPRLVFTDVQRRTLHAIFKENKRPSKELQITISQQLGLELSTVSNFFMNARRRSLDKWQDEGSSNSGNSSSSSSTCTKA
Sequence of Paired box protein Pax-6 (Homo sapiens) (P26367 whole entry, looked up): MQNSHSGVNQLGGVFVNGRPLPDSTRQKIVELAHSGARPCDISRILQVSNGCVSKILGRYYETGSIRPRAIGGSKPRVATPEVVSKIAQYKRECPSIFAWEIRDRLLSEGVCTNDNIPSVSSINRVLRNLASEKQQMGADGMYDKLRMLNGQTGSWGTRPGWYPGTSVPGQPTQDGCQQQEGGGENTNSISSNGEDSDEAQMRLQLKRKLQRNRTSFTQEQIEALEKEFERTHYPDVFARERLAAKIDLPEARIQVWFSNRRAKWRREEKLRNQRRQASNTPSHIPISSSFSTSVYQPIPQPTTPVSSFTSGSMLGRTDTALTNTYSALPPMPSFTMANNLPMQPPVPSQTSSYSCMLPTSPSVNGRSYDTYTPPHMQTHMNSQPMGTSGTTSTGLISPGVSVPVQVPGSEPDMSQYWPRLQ
Sequence of Transcription factor Sp1 (Homo sapiens) (P08047 whole entry, looked up): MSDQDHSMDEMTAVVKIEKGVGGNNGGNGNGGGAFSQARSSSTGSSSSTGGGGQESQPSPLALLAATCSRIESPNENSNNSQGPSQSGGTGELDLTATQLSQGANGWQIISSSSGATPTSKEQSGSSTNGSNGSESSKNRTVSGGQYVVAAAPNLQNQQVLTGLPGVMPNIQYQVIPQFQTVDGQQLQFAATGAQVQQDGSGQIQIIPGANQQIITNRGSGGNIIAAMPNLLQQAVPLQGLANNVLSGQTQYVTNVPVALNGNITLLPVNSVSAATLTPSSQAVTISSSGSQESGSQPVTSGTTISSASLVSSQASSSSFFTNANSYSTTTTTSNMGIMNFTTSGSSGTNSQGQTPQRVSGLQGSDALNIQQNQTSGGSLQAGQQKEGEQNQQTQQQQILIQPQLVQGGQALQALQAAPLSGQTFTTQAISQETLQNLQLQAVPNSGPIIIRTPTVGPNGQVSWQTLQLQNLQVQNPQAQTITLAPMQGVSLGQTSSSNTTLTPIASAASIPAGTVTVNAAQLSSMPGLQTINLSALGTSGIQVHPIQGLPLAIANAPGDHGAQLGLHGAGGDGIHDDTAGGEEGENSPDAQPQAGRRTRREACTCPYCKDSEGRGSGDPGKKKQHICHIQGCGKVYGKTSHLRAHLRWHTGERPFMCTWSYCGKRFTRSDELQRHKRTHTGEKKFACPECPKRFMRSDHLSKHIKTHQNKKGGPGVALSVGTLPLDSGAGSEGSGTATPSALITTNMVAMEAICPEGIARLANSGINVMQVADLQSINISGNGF
Sequence of Hypoxia-inducible factor 1-alpha (Homo sapiens) (Q16665 whole entry, looked up): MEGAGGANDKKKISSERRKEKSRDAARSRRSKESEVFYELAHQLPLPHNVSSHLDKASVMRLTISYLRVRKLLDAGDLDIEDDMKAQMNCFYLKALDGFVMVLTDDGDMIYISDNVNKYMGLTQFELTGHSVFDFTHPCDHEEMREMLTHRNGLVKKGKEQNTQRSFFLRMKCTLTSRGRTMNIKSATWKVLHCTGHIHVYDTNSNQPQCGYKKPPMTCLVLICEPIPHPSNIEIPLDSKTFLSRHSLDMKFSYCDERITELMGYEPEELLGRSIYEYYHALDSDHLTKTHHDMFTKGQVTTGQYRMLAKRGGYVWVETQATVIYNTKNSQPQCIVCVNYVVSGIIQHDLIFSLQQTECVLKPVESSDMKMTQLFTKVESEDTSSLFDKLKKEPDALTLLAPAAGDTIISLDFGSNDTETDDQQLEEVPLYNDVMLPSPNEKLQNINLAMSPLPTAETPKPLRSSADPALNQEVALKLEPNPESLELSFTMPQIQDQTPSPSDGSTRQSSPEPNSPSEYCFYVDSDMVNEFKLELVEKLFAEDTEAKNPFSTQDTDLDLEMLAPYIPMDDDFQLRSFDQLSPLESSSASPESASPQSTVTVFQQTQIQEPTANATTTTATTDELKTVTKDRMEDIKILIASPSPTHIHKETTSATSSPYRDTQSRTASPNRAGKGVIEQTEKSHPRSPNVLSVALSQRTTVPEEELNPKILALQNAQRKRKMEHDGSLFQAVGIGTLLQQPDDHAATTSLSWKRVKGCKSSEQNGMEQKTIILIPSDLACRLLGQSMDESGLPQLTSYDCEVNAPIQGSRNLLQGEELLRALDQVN
Sequence of Signal transducer and activator of transcription 3 (Homo sapiens) (P40763 whole entry, looked up): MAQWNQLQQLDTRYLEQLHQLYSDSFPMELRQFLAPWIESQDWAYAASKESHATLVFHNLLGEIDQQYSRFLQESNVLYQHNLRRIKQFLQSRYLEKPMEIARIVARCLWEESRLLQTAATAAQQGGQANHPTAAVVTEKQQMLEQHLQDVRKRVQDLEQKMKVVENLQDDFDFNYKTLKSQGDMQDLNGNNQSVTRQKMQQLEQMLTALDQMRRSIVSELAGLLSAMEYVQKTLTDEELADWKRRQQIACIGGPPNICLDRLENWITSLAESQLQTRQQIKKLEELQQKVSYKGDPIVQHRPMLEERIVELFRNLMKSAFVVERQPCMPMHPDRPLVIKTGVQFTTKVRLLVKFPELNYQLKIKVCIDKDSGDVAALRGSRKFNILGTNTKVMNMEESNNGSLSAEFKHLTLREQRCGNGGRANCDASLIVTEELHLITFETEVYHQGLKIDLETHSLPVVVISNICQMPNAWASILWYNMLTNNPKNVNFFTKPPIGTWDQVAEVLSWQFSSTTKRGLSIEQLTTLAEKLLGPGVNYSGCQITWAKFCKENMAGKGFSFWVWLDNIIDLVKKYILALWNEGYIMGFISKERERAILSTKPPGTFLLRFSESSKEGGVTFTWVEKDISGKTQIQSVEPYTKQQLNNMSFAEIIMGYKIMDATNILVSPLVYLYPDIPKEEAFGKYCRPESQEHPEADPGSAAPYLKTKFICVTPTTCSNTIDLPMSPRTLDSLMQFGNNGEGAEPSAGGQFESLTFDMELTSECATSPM
Sequence of Heat shock factor protein 1 (Homo sapiens) (Q00613 whole entry, looked up): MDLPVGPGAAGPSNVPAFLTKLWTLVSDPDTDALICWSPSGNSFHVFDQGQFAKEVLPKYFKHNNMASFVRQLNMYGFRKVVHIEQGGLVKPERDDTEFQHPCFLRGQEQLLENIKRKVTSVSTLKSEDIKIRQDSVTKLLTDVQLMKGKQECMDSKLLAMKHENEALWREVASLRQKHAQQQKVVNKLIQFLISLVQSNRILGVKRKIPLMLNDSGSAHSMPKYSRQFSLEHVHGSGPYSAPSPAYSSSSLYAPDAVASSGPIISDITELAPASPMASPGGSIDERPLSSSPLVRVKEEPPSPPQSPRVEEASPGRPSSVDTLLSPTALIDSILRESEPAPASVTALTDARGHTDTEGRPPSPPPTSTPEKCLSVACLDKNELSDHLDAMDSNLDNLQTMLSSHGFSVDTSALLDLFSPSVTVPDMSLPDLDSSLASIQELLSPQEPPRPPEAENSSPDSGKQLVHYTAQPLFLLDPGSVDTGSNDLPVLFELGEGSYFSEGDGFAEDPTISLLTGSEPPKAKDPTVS

[As]#[In]
active: [10] 49.9 µM
not listed: [18] | [19] | [20]
inactive: all other assays above

O=C(Nc1ccccc1)c1ccccc1I
active: [10] 6.15 µM | [14] 42.1 µM
not listed: [1]
inactive: all other assays above

Oc1ccc2ccc3cccc4ccc1c2c34
active: [4] 0.00117 µM | [10] 13 µM
not listed: [18] | [19] | [20]
inactive: all other assays above

CN(C)c1ccccc1
not listed: [8] | [11] | [18] | [19]
inactive: all other assays above

Nc1ccc(N=Nc2ccccc2)cc1
active: [2] 57.2 µM | [4] 58.1 µM | [7] 67 µM | [8] 67.3 µM | [9] 47.4 µM | [10] 57.7 µM | [19] 77.9 µM | [11] 40.7 µM | [20] 52.2 µM | [16] 27.4 µM | [17] 100 µM
inactive: [1] | [3] | [5] | [6] | [12] | [13] | [14] | [15]

OCCOCCO
not listed: [6] | [18] | [20]
inactive: all other assays above

Cc1ccc(N)c(N)c1
active: [7] 29.1 µM | [11] 31.2 µM
not listed: [18] | [19] | [20]
inactive: all other assays above
